Laboratory results from PubChem BioAssay AID504613 (National Center for Advancing Translational Sciences (NCATS), 2011).
Values without a mark were called inactive. Activity calls are given as the source filed them.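 Rule for the calls: active = clear growth inhibition over 72 hours in leukemia cell lines carrying a fused MLL gene, giving a fitted IC50; inactive = the rest.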

Assay: Confirmation of Inhibitors Targeting the Menin-MLL Interaction in MLL Related Leukemias: Confirmation in an MLL leukemia cell growth assay
Conditions: MV4-11 MLL-AF4 leukemia growth, MTT absorbance, 72 h; series mostly up to 50 µM; absorbance, lower = inhibition: at the top concentration
From the text: qHTS Assay for Inhibitors Targeting the Menin-MLL Interaction in MLL Related Leukemias NIH Chemical Genomics Center [NCGC] NIH Molecular Libraries Probe Centers Network [MLPCN] MLPCN Grant: MH084875-01A1 Assay Submitter (PI): Jolanta Grembecka, Tomasz Cierpicki, University of Virginia Translocations of the MLL (Mixed Lineage Leukemia) gene are frequently found in human leukemias affecting both children and adults. Fusion of MLL to one of more than 60 genes results in generation of oncogenic proteins upregulating Hox genes, which are vital to blood cell development. Patients harboring fusion of the MLL gene suffer from aggressive leukemias and respond poorly to available therapies. All of the oncogenic fusion proteins have a preserved N-terminal fragment of MLL that has been identified to interact with menin. It has been recently discovered that association with menin is critical to the leukemogenic activity of the MLL fusion oncoproteins. […] We have developed and optimized a fluorescence polarization-based assay for the identification of Menin-MLL inhibitors. […]
Inhibition of cell proliferation in the MLL leukemia cells: MV4-11 (MLL-AF4), ML-2 (MLL-AF6) KOPN-8 (MLL-ENL) induced by compound measured after 72h treatment, as detected by the MTT cell viability assay. […] Plates were read for absorbance at 570 nm using a PHERAstar BMG microplate reader. […]
With `N#Cc1ccc(OCCCN2CCC(C(O)c3ccccc3)CC2)cc1` (configuration not stated) the “absorbance, lower = inhibition” value was 1.05. In the case of `N#Cc1ccc(OCCCN2CCC(C(O)(c3ccccc3)C3CCCC3)CC2)cc1` (configuration not stated), the IC50 was 12.8 µM (active).
